# Data taken from PubChem BioAssay (NCI).
# Compounds without any hit were thinned out: in the full panel of roughly 83,000, 20% have a hit.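 The test compound was applied at a single concentration to cells in 96-well plates for 48 hours, and percent growth was recorded.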 Activity calls are given as the source filed them. The calls were made as follows: active = growth percent below 10; inactive = the rest.
# System: OVCAR-3 ovarian
# Experiment: NCI-60 one-dose screen, 48 h (100 = growth as untreated, 0 = no growth, -100 = all killed)
# Settings: 10 µM unless noted
row,SMILES,growth
1,NC(=S)c1c(N)n(C2OC(CO)C(O)C2O)c2ncnc(N)c12 (stereo unspecified),-54.1% (active)
2,CCOC(=O)CNC(=O)Sc1ccc(C(C)(C)C)cc1,104% (inactive)
3,c1ccc(Nc2ccccn2)nc1,108% (inactive)
4,C[n+]1c(/C=C\C=C\N2CCCCC2)sc2ccccc21,-24.8% (active)
5,CCC(=O)C1C(=O)c2ccccc2C1=O,104% (inactive)
6,Cc1cc(NC(=O)c2ccccc2)c(Cl)cc1N,119% (inactive)
7,O=C1C=C[C@H](O)[C@@]2(CO)O[C@@H]12,55% (inactive)
8,C(=C\c1ccncc1)/c1ccncc1,169% (inactive)
9,CCOC(=O)c1cc(C)[nH]c(=O)c1C#N,105% (inactive)
10,NC(CCl)=NCC12CC3CC(CC(C3)C1)C2,-21.9% (active)
11,COC1=C(OC)C(=O)C(SC/C=C(\C)CCCC(C)CCCC(C)CCCC(C)C)=CC1=O (stereo unspecified),13.6% (inactive)
12,COc1ccc(Br)c2c1C(=O)CC2,103% (inactive)
13,N#C/C(=C\c1ccc(C#N)cc1)C(=O)c1ccccc1,105% (inactive)

# System: HS 578T breast
# Experiment: as above
# Settings: 10 µM unless noted
row,SMILES,growth
1,CCOC(=O)/C(C#N)=C\c1c[nH]c2ccccc12,116% (inactive)
2,CC(=O)N(C)N=Nc1ccc(C)cc1,95.1% (inactive)
3,COc1cc(C(=O)N2CCN(c3ccccc3)CC2)c2ccccc2n1,27% (inactive)
4,CCOC(=O)c1ccc(NC(=O)Nc2nccs2)cc1,48.4% (inactive)
5,O=c1n(CC2CO2)c(=O)n(CC2CO2)n1CC1CO1 (stereo unspecified),90.5% (inactive)
6,CCCCCCCCCCCCSC1=C(Cl)C(=O)C(OC)=C(OC)C1=O,67.3% (inactive)
7,Cc1ccc(N2C(=O)c3cccc4c(N)c(S(=O)(=O)O)cc(c34)C2=O)cc1,106% (inactive)
8,S=C=Nc1ccc2ccccc2c1,104% (inactive)
9,Oc1cccnc1CN1CCCC1,104% (inactive)
10,O=C1C=C(c2ccccc2)C(O)(c2ccccc2)C1 (stereo unspecified),109% (inactive)
11,Cc1cc(C)cc(OCC(=O)O)c1,105% (inactive)
12,Cc1cccc(C)c1NC(=S)/N=C\c1c(O)[nH]c(=O)[nH]c1=O,92% (inactive)
13,NNC(=O)N/N=C1\C(=O)N(c2nccs2)C(=O)C(=O)C1c1nc2ccccc2s1 (stereo unspecified),96.2% (inactive)
14,O=[N+]([O-])c1c(O)c(CNCCCO)cc(CNCCCO)c1O,97.1% (inactive)
15,O=C1Nc2ccccc2/C1=C\c1ccccc1O,86.2% (inactive)
16,CN(C)c1ccc2c(N(C)C)cc(N(C)C)nc2c1,100% (inactive)
17,Cc1cccc(-[n+]2noc(N)n2)c1,129% (inactive)
18,O=S(Cc1ccccc1)/C(=C/NC(=S)Nc1cc(Cl)ccc1Cl)c1ccccc1 (stereo unspecified),102% (inactive)
19,CCNC(=O)OCCc1c2ccccc2nc2ccccc12,90.2% (inactive)

row,SMILES,growth
1,CCCCn1cnc2c(=O)[nH]cnc21,115% (inactive)
2,Cc1cc(CC(=O)NCCO)n(CCO)c(=O)c1,101% (inactive)
3,CCCCCCCCCCC(=O)CCCCCCCCCC,114% (inactive)
4,NC(=S)c1c(N)n(C2OC(CO)C(O)C2O)c2ncnc(N)c12 (stereo unspecified),-20.1% (active)
5,NC(=S)N/N=C/c1ccc(OC(=O)COc2ccccc2)cn1,116% (inactive)
6,CCOC(=O)CNC(=O)Sc1ccc(C(C)(C)C)cc1,99.2% (inactive)
7,c1ccc(Nc2ccccn2)nc1,113% (inactive)
8,C[n+]1c(/C=C\C=C\N2CCCCC2)sc2ccccc21,34.5% (inactive)
9,CCC(=O)C1C(=O)c2ccccc2C1=O,135% (inactive)
10,Cc1cc(NC(=O)c2ccccc2)c(Cl)cc1N,109% (inactive)
11,O=C1C=C[C@H](O)[C@@]2(CO)O[C@@H]12,100% (inactive)
12,Oc1cc(O)c2c(c1)O[C@H](c1ccc(O)c(O)c1)[C@@H](O)C2,117% (inactive)
13,C(=C\c1ccncc1)/c1ccncc1,114% (inactive)
14,CCOC(=O)c1cc(C)[nH]c(=O)c1C#N,107% (inactive)
15,NC(CCl)=NCC12CC3CC(CC(C3)C1)C2,47.9% (inactive)
16,COC1=C(OC)C(=O)C(SC/C=C(\C)CCCC(C)CCCC(C)CCCC(C)C)=CC1=O (stereo unspecified),63.6% (inactive)
17,COc1ccc(Br)c2c1C(=O)CC2,140% (inactive)
18,N#C/C(=C\c1ccc(C#N)cc1)C(=O)c1ccccc1,116% (inactive)
19,CN1CCCN(C(c2ccccc2)c2ccc(Cl)cc2)CC1 (stereo unspecified),86.3% (inactive)
